Results from the supplement of paper PMC10849652.
Targets with a hit are over-represented here; the source holds about 7,900 in all. About 0.6% of all pairs of compound and target were hits.

Experiments:
Assay in all cases: log2 fold change, soluble protein after heating vs DMSO (PISA); higher = thermal stabilisation; K562 cells, 10 uM, 30 min; active = over 0.2 and 3.5 SD of the protein, either way, in both replicates (recomputed)
[1] = molecular target: YAE1 (UniProt Q9NRH1)
Summary of the method: (§1)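 Soluble protein was defined as the supernatant after 21,000xg for 90 min. It came from K562 cells at 2×10^6 cells/mL given 10 μM compound for 30 min, heated in aliquots for 3 min across 48°C-58°C, pooled, and extracted in PBS with 0.5% NP-40 at 4°C, and was quantified by TMTpro 16plex LC-MS/MS with equalised channel sums. Thermal stability against control samples, from duplicates, is reported as log2 fold change.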

[2] = molecular target: YBX1 (UniProt P67809)
Chain of YBX1 (P67809 whole entry, looked up): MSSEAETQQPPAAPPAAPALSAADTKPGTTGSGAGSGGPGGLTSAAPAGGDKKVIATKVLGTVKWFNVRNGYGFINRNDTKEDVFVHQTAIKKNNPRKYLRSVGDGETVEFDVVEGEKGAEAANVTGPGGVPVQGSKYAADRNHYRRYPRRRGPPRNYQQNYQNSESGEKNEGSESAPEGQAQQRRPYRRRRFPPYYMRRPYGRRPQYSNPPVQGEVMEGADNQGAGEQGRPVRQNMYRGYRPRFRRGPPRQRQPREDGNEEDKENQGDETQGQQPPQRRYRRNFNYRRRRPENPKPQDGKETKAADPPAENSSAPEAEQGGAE
Summary of the method: as §1

[3] = molecular target: YES1 (UniProt P07947)
Chain of YES1 (P07947 whole entry, looked up): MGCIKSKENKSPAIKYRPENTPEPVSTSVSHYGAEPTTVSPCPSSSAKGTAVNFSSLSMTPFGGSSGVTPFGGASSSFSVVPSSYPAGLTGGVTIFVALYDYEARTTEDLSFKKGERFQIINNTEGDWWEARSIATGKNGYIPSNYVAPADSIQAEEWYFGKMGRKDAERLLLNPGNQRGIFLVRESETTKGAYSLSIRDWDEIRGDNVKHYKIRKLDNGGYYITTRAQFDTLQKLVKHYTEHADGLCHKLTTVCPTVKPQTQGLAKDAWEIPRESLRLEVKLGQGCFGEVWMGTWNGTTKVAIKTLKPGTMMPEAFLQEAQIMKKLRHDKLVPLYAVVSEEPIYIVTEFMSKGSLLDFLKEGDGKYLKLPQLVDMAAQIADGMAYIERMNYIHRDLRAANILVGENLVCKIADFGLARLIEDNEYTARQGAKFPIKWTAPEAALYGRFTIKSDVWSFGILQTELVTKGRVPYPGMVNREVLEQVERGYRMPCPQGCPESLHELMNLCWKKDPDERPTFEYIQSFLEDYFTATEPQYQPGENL
Summary of the method: as §1

[4] = molecular target: YIPF4 (UniProt Q9BSR8)
Chain of YIPF4 (Q9BSR8 whole entry, looked up): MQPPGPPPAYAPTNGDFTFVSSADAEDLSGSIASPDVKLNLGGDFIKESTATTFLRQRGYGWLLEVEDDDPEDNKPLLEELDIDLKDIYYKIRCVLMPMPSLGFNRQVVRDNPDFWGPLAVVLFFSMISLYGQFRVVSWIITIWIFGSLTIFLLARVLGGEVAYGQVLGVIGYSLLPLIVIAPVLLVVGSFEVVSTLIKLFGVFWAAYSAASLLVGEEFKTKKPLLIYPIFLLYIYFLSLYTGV
Summary of the method: as §1

[5] = molecular target: YIPF5 isoform 3 (UniProt Q969M3)
Chain of YIPF5 isoform 3 (Q969M3 whole entry, looked up, canonical isoform): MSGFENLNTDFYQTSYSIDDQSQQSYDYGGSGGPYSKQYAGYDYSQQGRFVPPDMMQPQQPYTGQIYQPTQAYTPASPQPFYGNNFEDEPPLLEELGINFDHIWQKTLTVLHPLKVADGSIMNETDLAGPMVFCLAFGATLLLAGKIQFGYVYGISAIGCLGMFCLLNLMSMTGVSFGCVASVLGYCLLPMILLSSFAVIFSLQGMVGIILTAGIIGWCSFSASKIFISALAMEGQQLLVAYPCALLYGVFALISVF
Summary of the method: as §1

[6] = molecular target: YIPF6 (UniProt Q96EC8)
Chain of YIPF6 (Q96EC8 whole entry, looked up): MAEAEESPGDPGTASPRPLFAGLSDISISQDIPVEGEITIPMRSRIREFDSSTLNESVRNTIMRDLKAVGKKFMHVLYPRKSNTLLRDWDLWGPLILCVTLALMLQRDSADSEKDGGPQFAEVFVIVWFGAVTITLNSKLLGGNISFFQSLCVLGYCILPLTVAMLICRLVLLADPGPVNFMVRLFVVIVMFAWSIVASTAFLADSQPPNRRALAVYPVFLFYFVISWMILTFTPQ
Summary of the method: as §1

[7] = molecular target: YLPM1 (UniProt P49750)
Chain of YLPM1 (P49750 whole entry, looked up): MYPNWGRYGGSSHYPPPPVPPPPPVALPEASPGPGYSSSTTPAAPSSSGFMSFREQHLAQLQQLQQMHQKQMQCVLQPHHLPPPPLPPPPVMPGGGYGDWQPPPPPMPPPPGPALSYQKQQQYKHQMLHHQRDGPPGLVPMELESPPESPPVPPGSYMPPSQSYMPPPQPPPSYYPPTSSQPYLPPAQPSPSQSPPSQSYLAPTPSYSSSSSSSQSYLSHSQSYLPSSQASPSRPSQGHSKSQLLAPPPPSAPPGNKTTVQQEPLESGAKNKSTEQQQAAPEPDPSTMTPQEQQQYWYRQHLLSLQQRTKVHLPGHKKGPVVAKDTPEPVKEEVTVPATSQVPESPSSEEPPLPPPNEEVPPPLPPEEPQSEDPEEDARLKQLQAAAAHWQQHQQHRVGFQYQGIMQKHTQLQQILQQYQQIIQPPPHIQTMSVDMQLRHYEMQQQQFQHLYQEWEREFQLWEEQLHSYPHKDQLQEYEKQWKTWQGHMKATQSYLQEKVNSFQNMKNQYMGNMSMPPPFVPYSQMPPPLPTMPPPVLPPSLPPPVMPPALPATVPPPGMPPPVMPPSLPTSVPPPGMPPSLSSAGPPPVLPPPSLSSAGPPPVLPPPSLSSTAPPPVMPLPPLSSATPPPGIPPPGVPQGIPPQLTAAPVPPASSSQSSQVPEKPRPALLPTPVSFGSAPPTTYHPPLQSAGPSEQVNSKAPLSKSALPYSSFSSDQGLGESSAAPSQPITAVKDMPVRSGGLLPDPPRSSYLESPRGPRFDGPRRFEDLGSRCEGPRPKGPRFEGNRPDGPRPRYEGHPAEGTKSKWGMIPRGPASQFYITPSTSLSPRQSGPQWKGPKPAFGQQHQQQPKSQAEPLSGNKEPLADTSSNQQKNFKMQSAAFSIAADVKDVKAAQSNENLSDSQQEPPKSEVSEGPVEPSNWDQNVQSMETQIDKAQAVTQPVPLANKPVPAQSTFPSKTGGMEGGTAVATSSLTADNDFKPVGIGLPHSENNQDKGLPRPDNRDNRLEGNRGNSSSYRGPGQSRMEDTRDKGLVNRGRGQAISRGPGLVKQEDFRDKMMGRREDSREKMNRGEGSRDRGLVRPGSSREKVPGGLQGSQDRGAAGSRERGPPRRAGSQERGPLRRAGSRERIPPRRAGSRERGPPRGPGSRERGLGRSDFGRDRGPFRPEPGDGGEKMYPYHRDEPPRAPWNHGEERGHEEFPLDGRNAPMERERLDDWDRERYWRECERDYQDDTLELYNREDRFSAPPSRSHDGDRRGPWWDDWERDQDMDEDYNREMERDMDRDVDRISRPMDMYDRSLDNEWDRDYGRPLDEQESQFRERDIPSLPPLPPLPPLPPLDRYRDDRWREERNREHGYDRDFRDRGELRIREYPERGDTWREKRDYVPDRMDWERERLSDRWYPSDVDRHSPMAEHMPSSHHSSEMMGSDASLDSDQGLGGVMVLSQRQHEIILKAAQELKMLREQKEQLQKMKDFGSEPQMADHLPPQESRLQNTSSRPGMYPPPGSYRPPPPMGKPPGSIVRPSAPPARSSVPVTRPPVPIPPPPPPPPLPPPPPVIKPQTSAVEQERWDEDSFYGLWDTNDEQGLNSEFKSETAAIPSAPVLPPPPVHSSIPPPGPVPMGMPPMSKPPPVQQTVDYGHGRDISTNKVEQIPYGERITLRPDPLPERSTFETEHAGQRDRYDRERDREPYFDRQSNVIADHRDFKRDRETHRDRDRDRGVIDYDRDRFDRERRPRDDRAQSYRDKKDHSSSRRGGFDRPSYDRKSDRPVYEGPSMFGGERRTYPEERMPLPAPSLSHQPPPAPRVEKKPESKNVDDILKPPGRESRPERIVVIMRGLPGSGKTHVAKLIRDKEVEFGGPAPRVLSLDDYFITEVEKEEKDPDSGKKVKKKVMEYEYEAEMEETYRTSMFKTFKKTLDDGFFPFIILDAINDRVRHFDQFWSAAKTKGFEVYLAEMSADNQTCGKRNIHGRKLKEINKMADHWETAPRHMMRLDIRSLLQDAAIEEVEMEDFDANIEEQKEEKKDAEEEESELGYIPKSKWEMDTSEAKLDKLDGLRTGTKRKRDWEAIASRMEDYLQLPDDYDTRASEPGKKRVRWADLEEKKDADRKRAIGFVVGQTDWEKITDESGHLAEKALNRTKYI
Summary of the method: as §1

[8] = molecular target: YOD1 (UniProt Q5VVQ6)
Chain of YOD1 (Q5VVQ6 whole entry, looked up): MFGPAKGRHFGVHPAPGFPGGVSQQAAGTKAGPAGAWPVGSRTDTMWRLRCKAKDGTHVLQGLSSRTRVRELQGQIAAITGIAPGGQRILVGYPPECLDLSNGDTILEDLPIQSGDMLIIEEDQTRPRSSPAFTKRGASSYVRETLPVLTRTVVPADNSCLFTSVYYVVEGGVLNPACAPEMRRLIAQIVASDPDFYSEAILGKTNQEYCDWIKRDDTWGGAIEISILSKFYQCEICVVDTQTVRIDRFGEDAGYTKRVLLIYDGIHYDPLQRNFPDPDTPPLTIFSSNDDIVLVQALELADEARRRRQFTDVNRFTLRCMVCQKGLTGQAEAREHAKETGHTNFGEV
Summary of the method: as §1

[9] = molecular target: YPEL5 (UniProt P62699)
Chain of YPEL5 (P62699 whole entry, looked up): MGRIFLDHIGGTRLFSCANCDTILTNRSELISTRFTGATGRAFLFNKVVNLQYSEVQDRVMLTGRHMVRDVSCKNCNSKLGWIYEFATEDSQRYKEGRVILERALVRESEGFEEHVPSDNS
Summary of the method: as §1

Measured: log2 fold change

Chain of YAE1 (Q9NRH1 whole entry, looked up): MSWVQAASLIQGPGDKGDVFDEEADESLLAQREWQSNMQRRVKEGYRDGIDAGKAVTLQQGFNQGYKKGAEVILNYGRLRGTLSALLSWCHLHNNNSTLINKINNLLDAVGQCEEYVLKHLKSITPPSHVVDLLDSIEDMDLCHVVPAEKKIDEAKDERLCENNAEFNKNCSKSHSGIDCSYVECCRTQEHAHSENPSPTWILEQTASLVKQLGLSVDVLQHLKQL

Fc1ccc(Cl)cc1-c1nc(Nc2ccncc2)c2nccnc2n1
inactive: [1] 0.007 | [2] -0.273 | [3] -0.179 | [4] -0.014 | [5] 0.024 | [6] 0.138 | [7] 0.057 | [8] 0.021 | [9] -0.028

COC(=O)[C@H](CCSC)NC(=O)c1ccc(NC[C@@H](N)CS)cc1-c1ccccc1
inactive: [1] 0.059 | [2] 0.113 | [3] -0.006 | [4] 0.088 | [5] 0.046 | [6] 0.041 | [7] -0.014 | [8] -0.016 | [9] -0.23

COc1cccc2cc(-c3nc([C@H]4CC[C@H](C(=O)O)CC4)n4ncnc(N)c34)[nH]c12
inactive: [1] 0.016 | [2] -0.091 | [3] -0.256 | [4] 0.06 | [5] 0.017 | [6] 0.02 | [7] 0.053 | [8] 0.011 | [9] -0.142

Cc1cccc(CC(=O)N2CCc3c2ccc(-c2cn(C)c4ncnc(N)c24)c3F)n1
inactive: [1] 0.008 | [2] -0.024 | [3] 0.007 | [4] -0.042 | [5] 0.06 | [6] -0.006 | [7] -0.05 | [8] 0.041 | [9] 0.198

CCn1cc(-c2ccnc3[nH]c(-c4cccc(CN(C)C)c4)cc23)c(-c2ccc(NC(=O)N(C)C)cc2)n1
inactive: [1] -0.015 | [2] 0.249 | [3] -0.241 | [4] 0.037 | [5] 0.06 | [6] 0.103 | [7] -0.012 | [8] -0.101 | [9] -0.072

CO[C@H]1C[C@@H]2CC[C@@H](C)[C@@](O)(O2)C(=O)C(=O)N2CCCC[C@H]2C(=O)O[C@H]([C@H](C)C[C@@H]2CC[C@H](n3cnnn3)[C@H](OC)C2)CC(=O)[C@H](C)/C=C(\C)[C@@H](O)[C@@H](OC)C(=O)[C@H](C)C[C@H](C)/C=C/C=C/C=C/1C [zotarolimus]
inactive: [1] 0 | [2] -0.048 | [3] 0.053 | [4] 0.015 | [5] 0.006 | [6] -0.026 | [7] -0.001 | [8] 0.05 | [9] 0.05

CC(C)(C)Cn1c(N)nc2ccc(-c3[nH]c(C(C)(C)C)nc3-c3ccc(F)cc3)nc21 [ralimetinib]
inactive: [1] 0.023 | [2] 0.082 | [3] -0.09 | [4] -0.099 | [5] -0.292 | [6] -0.045 | [7] 0.043 | [8] -0.001 | [9] -0.111

CCCS(=O)(=O)Nc1ccc(F)c(C(=O)c2c[nH]c3ncc(-c4ccc(Cl)cc4)cc23)c1F [vemurafenib]
inactive: [1] 0.019 | [2] -0.12 | [3] -0.159 | [4] 0.03 | [5] -0.021 | [6] -0.15 | [7] 0.017 | [8] -0.001 | [9] -0.068

C#Cc1cccc(Nc2ncnc3cc(OCCOC)c(OCCOC)cc23)c1 [erlotinib]
inactive: [1] 0.055 | [2] -0.173 | [3] -0.145 | [4] 0.004 | [5] 0.011 | [6] -0.017 | [7] 0.084 | [8] 0.064 | [9] 0.049

CS(=O)(=O)N1CCN(Cc2cc3nc(-c4cccc5[nH]ncc45)nc(N4CCOCC4)c3s2)CC1 [pictilisib]
inactive: [1] 0.021 | [2] 0.033 | [3] 0.093 | [4] 0.15 | [5] 0.027 | [6] 0.107 | [7] 0.065 | [8] -0.001 | [9] 0.172

Cc1cc(SCc2sc(-c3ccc(C(F)(F)F)cc3)nc2C)ccc1OCC(=O)O
inactive: [1] 0.021 | [2] -0.024 | [3] 0.06 | [4] -0.04 | [5] 0.015 | [6] -0.175 | [7] 0 | [8] 0.061 | [9] 0.098

Cc1ccc(NC(=O)c2cccc(C(C)(C)C#N)c2)cc1Nc1ccc2ncn(C)c(=O)c2c1
inactive: [1] 0.056 | [2] 0.041 | [4] 0.013 | [5] 0.042 | [6] -0.131 | [7] -0.095 | [8] 0.067 | [9] -0.131

COc1cc2ncnc(Nc3ccc(F)c(Cl)c3)c2cc1OCCCN1CCOCC1 [gefitinib]
inactive: [1] -0.016 | [2] -0.096 | [3] -0.045 | [4] 0.038 | [5] 0.024 | [6] 0.005 | [7] 0.002 | [8] 0.006 | [9] -0.239

CCn1c(C(=O)N(C2CC2)C2CC2)cc2c3c(ncn3C)c(Nc3cc(C)n(C)n3)nc21
inactive: [1] -0.018 | [2] -0.016 | [3] -0.243 | [4] 0 | [5] -0.01 | [6] 0.022 | [7] -0.077 | [8] -0.014 | [9] 0.027

CON(C)C(=O)N1N=C(c2cc(F)ccc2F)S[C@@]1(CCCN)c1ccccc1 [filanesib]
inactive: [1] 0.133 | [2] 0.202 | [4] 0.077 | [5] 0.017 | [6] -0.08 | [7] 0.083 | [8] -0.067 | [9] 0.413

Nc1ccccc1NC(=O)c1ccc(CNC(=O)OCc2cccnc2)cc1 [entinostat]
inactive: [1] 0.011 | [2] -0.073 | [4] -0.04 | [5] -0.05 | [6] 0.228 | [7] -0.064 | [8] -0.143 | [9] -0.187

CC(C)c1cnn2c(NCc3ccccc3)cc(NCCCCCCN)nc12
inactive: [1] 0.057 | [2] 0.038 | [3] 0 | [4] -0.032 | [5] 0.008 | [6] -0.044 | [7] -0.086 | [8] -0.153 | [9] -0.083

CS(=O)(=O)c1ccc(-c2cnc(N)c(C(=O)Nc3ccccc3)n2)cc1
inactive: [1] 0.011 | [2] -0.101 | [4] 0.013 | [5] -0.093 | [6] 0.199 | [7] -0.051 | [8] 0.117 | [9] 0.152

NC(=O)Nc1cc(-c2cccc(F)c2)sc1C(=O)N[C@H]1CCCNC1
inactive: [1] -0.023 | [2] 0.025 | [4] 0.066 | [5] 0.023 | [6] -0.081 | [7] -0.023 | [8] -0.079 | [9] 0.114

Cn1cc(-c2ccc3nnc(C(F)(F)c4ccc5ncccc5c4)n3n2)cn1
inactive: [1] 0.043 | [2] -0.136 | [3] 0.008 | [4] 0.108 | [5] 0.12 | [6] 0.032 | [7] 0.031 | [8] 0.057 | [9] -0.071
